# Compound activity: PubChem, National Center for Advancing Translational Sciences (NCATS)
# Luciferase inh: Photinus pyralis luciferase inhibition; P08659; purified P. pyralis luciferase, luminescence, biochemical; Potency, µM (highest dose often 115 µM), hits mostly inhibitors; 76,000 compounds, 2.5% hits; AID 1347043; further: nearly all actives have a fitted effect of over 65% in size
#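 Purified P. pyralis luciferase (10nM final) in 50mM Tris acetate pH 7.5, 10mM Mg acetate, 0.01% Tween-20, 0.05% BSA with 10uM D-luciferin and 10uM ATP. Compounds titrated qHTS. Luminescence imaged on CCD.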
# GPT2 inh: blocks human glutamate pyruvate transaminase 2. 100,000 compounds, 0.25% hits. Recombinant GPT2, coupled pyruvate oxidase/HRP Amplex Red fluorescence. Potency, µM (doses to about 57.7 µM), inactives show top-dose activity change, negative = inhibition, most hits filed as inhibitors. AID 1671188; further: nearly all actives have a fitted effect of over 60% in size
#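 GPT2 10ng/uL, a-KG 250uM, L-Ala 2mM, HEPES pH7.5 + 0.0001% Tween; 30 min RT. Then Amplex mix (PO/HRP/ThPP), 30 min RT dark, fluorescence. AOA 50uM used as positive control.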
# hNpr1 antagonist: antagonists of human natriuretic peptide receptor Npr1. P16066. HEK293 hNpr1 GloSensor cGMP, ANP-stimulated luminescence. Potency, µM (top dose mostly 46.3 µM), for the others: at the highest dose activity change, negative = inhibition, actives largely listed as inhibitors. 76,000 compounds, 1.6% hits. AID 1347048; calls by dose curve; further: nearly all actives have a fitted effect of over 60% in size
# Target sequence (P16066 whole entry, looked up): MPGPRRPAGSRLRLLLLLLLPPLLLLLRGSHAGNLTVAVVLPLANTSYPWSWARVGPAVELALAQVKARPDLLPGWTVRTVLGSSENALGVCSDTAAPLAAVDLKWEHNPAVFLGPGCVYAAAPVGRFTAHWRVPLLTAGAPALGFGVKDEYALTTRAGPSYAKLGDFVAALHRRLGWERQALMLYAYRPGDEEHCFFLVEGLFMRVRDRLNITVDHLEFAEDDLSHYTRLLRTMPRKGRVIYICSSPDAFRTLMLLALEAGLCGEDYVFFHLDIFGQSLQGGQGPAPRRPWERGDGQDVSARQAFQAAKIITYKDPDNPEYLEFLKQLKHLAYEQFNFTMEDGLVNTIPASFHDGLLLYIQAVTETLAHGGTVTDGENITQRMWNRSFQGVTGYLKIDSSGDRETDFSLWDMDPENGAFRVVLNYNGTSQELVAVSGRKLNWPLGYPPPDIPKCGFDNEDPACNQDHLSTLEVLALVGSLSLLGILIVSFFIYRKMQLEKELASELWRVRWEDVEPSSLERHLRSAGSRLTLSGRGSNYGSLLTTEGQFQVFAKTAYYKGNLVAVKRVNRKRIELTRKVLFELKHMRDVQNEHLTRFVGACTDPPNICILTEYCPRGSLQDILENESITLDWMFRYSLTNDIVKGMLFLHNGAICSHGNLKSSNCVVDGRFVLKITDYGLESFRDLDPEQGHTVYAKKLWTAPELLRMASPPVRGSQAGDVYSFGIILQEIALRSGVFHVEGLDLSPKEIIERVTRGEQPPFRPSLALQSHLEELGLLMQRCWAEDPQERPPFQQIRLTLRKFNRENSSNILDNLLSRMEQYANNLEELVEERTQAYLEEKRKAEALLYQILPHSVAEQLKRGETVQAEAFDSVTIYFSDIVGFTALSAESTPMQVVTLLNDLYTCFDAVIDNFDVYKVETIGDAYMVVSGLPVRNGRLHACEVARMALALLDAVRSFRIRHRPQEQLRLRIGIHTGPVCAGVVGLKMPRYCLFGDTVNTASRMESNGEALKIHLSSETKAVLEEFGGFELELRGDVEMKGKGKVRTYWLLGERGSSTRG
#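 Compound pre-incubated 30 min at room temperature on GloSensor-loaded HEK293 cells stably carrying hNpr1 and the pGS-40F cGMP biosensor. Stimulation uses hNppA at 0.1 nM final; luminescence is taken at baseline and 20 min post-agonist.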
# HEK cytotox: kills HEK 293 cells | Potency, µM (titrated, usually from 115 µM), for the others: top-dose activity change, negative = cytotoxicity, hits mostly inhibitors | HEK 293 viability, ATP luminescence (CellTiter-Glo), 48-72 h | 94,000 compounds, 6.6% hits; further: nearly all actives have a fitted effect of over 60% in size
#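 Luminescence from cellular ATP, measured with CellTiter-Glo, indicates HEK 293 viability. Cells plated at 250 cells/well are treated with compound for 48 or 72 hr at 37 degree Celsius before reagent addition.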
# 3T3 cytotox: cytotoxic compounds in NIH 3T3 cells; NIH 3T3 viability, CellTiter-Glo ATP luminescence, 48-72 h; Potency, µM (top dose mostly 96.7 µM), inactives show top-dose activity change, negative = cytotoxicity, usual class: inhibitors; 94,000 compounds, 4.3% hits; AID 1345082; further: nearly all actives have a fitted effect of over 55% in size
#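 First NIH 3T3 cells are plated at 400 cells/well; next compound is pinned in; then plates incubate 48 or 72 hr at 37 °C; finally CellTiter-Glo is added and luminescence read after 10 min.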
# An asterisk follows results filed as active; i = inactive; ? = inconclusive; / = no result given; [ ] = another dose, or the depositor's remark. Most compounds without a hit are left out; they make up all but 10% or so of the library. Unless noted, the call rests on the fitted dose curve; in most records, active means well fitted curve in the direction sought with a large enough effect; inconclusive means small, poorly fitted or top-dose-only effect, or another doubt; inactive means no such curve, though single readings can be large; an effect the other way counts as inactive or inconclusive. On the % scale 0 is the no-effect control and ±100 the full control effect; potency means the concentration at half of the fitted maximal effect.
SMILES,Luciferase inh,GPT2 inh,hNpr1 antagonist,HEK cytotox,3T3 cytotox
CN1CCN(C(=O)Cc2c[nH]c3ncc(-c4ccsc4)cc23)CC1,?,i,7%[70.6 µM],-10%[172 µM],89µM*
COc1cc2c(cc1OCc1ccccc1)N([S+](=O)([O-])c1ccccc1C(F)(F)F)CC21CCN(C)CC1,i,-60%,-15%,20µM*,13µM*
CN1CCN(C(=O)Cc2c[nH]c3ncc(-c4cccc(Cl)c4)cc23)CC1,i,?,-23%[70.6 µM],89µM*,50µM*
O=C(O)C1CN(Cc2ccoc2)CCN(C(=O)Cc2ccccc2)C1 (stereo not given),i,i,-6%,-4%,-13%
Cn1nc(-c2ccccc2)cc1[C@H]1CN2CC[C@H]1C[C@@H]2CNS(=O)(=O)Cc1ccccc1,i,i,6%,79µM*,79µM*
Cc1ccc(C(=O)NC[C@H]2C[C@@H]3CCN2C[C@@H]3c2cc(-c3ccccc3)nn2C)cc1,i,i,5%[70.6 µM],?,?
CC(C)N1CC2CCC(C1)N2S(C)(=O)=O,/,0%[88.5 µM],/,i,-1%[138 µM]
C=C[C@H]1CN2CC[C@H]1C[C@@H]2CNC(=O)Nc1cccc(C(F)(F)F)c1,i,-2%[88.5 µM],-1%[70.6 µM],100µM*,?
Cn1nc(C2CCCCC2)cc1[C@H]1CN2CC[C@H]1C[C@@H]2CNC(=O)N1CCOCC1,i,-3%[88.5 µM],10%[70.6 µM],3%[172 µM],-13%[174 µM]
CN1CCN(C(=O)Cc2c[nH]c3ncc(-c4ccc5c(c4)OCO5)cc23)CC1,22µM*,-4%[88.5 µM],-1%[70.6 µM],?,?
O=C(Nc1ccc(=O)n2c1[C@@H]1C[C@@H](CN(C(=O)Nc3ccc(F)cc3)C1)C2)c1ccco1,i,3%,7%,-25%,-18%
CCCS(=O)(=O)N1C[C@@H]2C[C@H](C1)c1ccc(-c3ccc4ccccc4c3)c(=O)n1C2,i,i,3%[70.6 µM],?,?
C[C@]12CC[C@H](OC3OC(CO)C(O)C(O)C3OC3OC(CO)C(O)C(O)C3O)C[C@@H]1CC[C@@H]1C2CC[C@]2(C)[C@@H](C3=CC(=O)OC3)CC[C@]12O (stereo not given in full),/,i,/,/,/
C[C@@H]1CC2=CC(=O)CC[C@@H]2[C@H]2CC[C@@]3(C)[C@@H](CC[C@]3(C)O)[C@@H]21,/,i,/,/,/
CCC(CC)c1cc([C@H]2CN3CC[C@H]2C[C@@H]3CNC(=O)Nc2ccc(C(C)=O)cc2)nc(-c2ccncc2)n1,i,i,5%,25µM*,18µM*
CCCS(=O)(=O)NC[C@H]1C[C@@H]2CCN1C[C@@H]2c1cc(C(CC)CC)nc(-c2ccncc2)n1,i,-17%,?,?,?
COc1ccc(CC(=O)N2CC3(CCN(C)CC3)c3cc(OC)c(OCc4ccccc4)cc32)cc1,i,i,6%,32µM*,?
Cc1ccc(C(=O)NC[C@H]2C[C@@H]3CCN2C[C@@H]3c2cc(-c3cccs3)nc(C)n2)cc1,i,i,-20%[70.6 µM],?,28µM*
Cc1nc(-c2ccc(C(F)(F)F)cc2)cc([C@H]2CN3CC[C@H]2C[C@@H]3CNS(C)(=O)=O)n1,i,?,1%,?,40µM*
CN1CCNc2cc(Nc3ccncc3)ncc2C1,i,-18%[88.5 µM],7%[70.6 µM],?,?
COc1cc2c(cc1-c1ccc(N3CCN(C)CC3)nc1)NC(=O)C21CCN(C(C)=O)CC1,i,?,1%,-10%,?
Cc1nc(-c2cccs2)cc([C@H]2CN3CC[C@H]2C[C@@H]3COC(=O)Nc2cccc(C(F)(F)F)c2)n1,i,3%,?,11µM*,?
COC(=O)C1(C)CCC(O)C2(C)c3c(O)cc(C(C)C)cc3C(O)C(OC(C)=O)C12 (stereo not given),/,i,/,/,/
CN1CCN(C(=O)Cc2c[nH]c3ncc(-c4cccc(O)c4)cc23)CC1,?,i,4%[70.6 µM],-7%[172 µM],89µM*
COc1ccc(NC(=O)NC[C@H]2C[C@@H]3CCN2C[C@@H]3c2cc(-c3ccc(OC)c(OC)c3)nn2C)cc1,i,-4%,8%,?,?
SMILES,Luciferase inh,GPT2 inh,hNpr1 antagonist,HEK cytotox,3T3 cytotox
Cn1nc(-c2ccccc2)cc1[C@H]1CN2CC[C@H]1C[C@@H]2CNC(=O)NCc1ccccc1,i,i,-2%[70.6 µM],?,100µM*
COc1ccccc1N1CCN(C(=O)[C@H]2CN3CCC2C[C@@H]3Cn2cc(CO)nn2)CC1 (stereo not given in full),i,2%,4%,4%,i
CCc1c(C(=O)C(N)=O)c2c(OCC(=O)OC)cccc2n1Cc1ccccc1,/,i,/,/,/
Cn1nc(-c2ccc3ccccc3c2)cc1[C@H]1CN2CC[C@H]1C[C@@H]2COC(=O)Nc1cccc(C(F)(F)F)c1,i,i,4%,79µM*,?
Fc1ccc(CC2CCOC3(CCNCC3)C2)cc1 (stereo not given),i,i,5%,?,?
c1cc(CN2C[C@H](c3ccc4c(c3)OCO4)[C@@H]3[C@H]2C2CCN3CC2)ccn1,i,-3%,0%,1%,-25%
O=C1NCCCCCCN(Cc2ccncc2)[C@@H]2CN(C(=O)COc3ccc(F)cc3)CC[C@@H]12,i,i,7%,-5%,35µM*
COc1ccc(CCC(=O)N2[C@H]3CC[C@@H]2c2cnc(C)nc2C3)cc1,i,i,11%,-9%,i
CN1CCN(C(=O)Cc2c[nH]c3ncc(-c4cccc(F)c4)cc23)CC1,i,0%[88.5 µM],3%[70.6 µM],-18%[172 µM],?
Cc1nc(-c2cccs2)cc([C@H]2CN3CC[C@H]2C[C@@H]3CNC(=O)Nc2cccc(C(F)(F)F)c2)n1,i,i,4%,25µM*,25µM*
CC[C@H]1CN2CC[C@H]1C[C@@H]2CNC(=S)Nc1ccc(N(C)C)cc1,i,8.9µM*,5%[70.6 µM],?,0%[174 µM]
Cc1ccc(CN2C[C@@H]3C(C(N)=O)=NO[C@@H]3C2)nc1,i,-16%[88.5 µM],8%[70.6 µM],-9%[230 µM],112µM*
COc1ccc(C(=O)c2c(C)n(CCN3CCOCC3)c3cc(I)ccc23)cc1,/,i,/,/,/
Cc1nc(-c2ccc(N(C)C)cc2)cc([C@H]2CN3CC[C@H]2C[C@@H]3CNC(=O)NC(C)C)n1,i,i,1%[70.6 µM],?,89µM*
O=C(C1CCC1)N1[C@H]2CC[C@@H]1c1cnc(-c3ccccc3)nc1C2,i,i,?,?,-21%
Cc1nc(-c2ccc(F)cc2)cc([C@H]2CN3CC[C@H]2C[C@@H]3CNS(=O)(=O)Cc2ccccc2)n1,i,i,4%,35µM*,79µM*
Cc1ccccc1-c1ccc2n(c1=O)C[C@H]1C[C@@H]2CN(C(=O)c2cnccn2)C1,i,3%[88.5 µM],1%[70.6 µM],89µM*,-1%[174 µM]
CC[C@H]1CN2CC[C@H]1C[C@@H]2COC(=O)Nc1ccc(C(C)(C)C)cc1,?,i,6%[70.6 µM],40µM*,40µM*
